Bioassay records deposited in PubChem by National Center for Advancing Translational Sciences (NCATS).
HT1080NT lethal = kills 2HG-producing HT-1080-NT fibrosarcoma cells; HT-1080-NT fibrosarcoma viability, CellTiter-Glo ATP luminescence, 48 h; 360,000 tested, 1.6% active; Potency, µM (series often up to 46.1 µM), hits mostly cytotoxic; AID 686970;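 further: NT is the 2HG producing partner of a matched IDH1 knockdown line; nearly all actives have a fitted effect of over 55% in size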
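Viability by CellTiter-Glo luminescence after 48 h compound exposure at 37C of HT-1080-NT cells (750/well, RPMI, 5% FBS). % activity scaled between DMSO wells and medium-only wells, then curve-fitted and categorized by curve class.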
HT1080 IDH1KD tx = kills HT-1080 cells with IDH1 knockdown | Potency, µM (highest dose often 46.1 µM), hits mostly cytotoxic | 360,000 tested, 2% active | HT-1080 IDH1 knockdown viability, ATP luminescence, 48 h
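Using the IDH1-knockdown HT-1080 line run in the same batch and compound series as the NT line, viability after 48 h at 37 °C was determined by CellTiter-Glo luminescence and expressed as % activity.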
DT40 TDP1 CPT = DT40-hTDP1 cell growth loss with CPT; chicken DT40 Tdp1-/-;hTDP1 cells + 20 nM CPT, ATP luminescence, 48 h; Potency, µM (highest dose often 46.2 µM), most hits filed as inhibitors; 420,000 tested, 12% active; further: nearly all actives have a fitted effect of over 55% in size
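Chicken DT40 Tdp1-/- cells complemented with human TDP1, 400 cells/well, exposed to compounds plus 20 nM camptothecin for at least 48 h at 37 C; viability read as ATP content by CellTiter-Glo luminescence.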
TDP1 cell noCPT = qHTS for Inhibitors of human tyrosyl-DNA phosphodiesterase 1 (TDP1): qHTS in cells in absence of CPT; DT40 Tdp1-/- hTDP1 cells, no CPT, ATP luminescence, 48 h; AID 686978, 2013; Potency, µM (highest dose often 46.2 µM), actives largely listed as inhibitors; 420,000 tested, 15% active; further: nearly all actives have a fitted effect of over 55% in size
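Camptothecin absent (DMSO only). Human TDP1-complemented DT40 knockout cells, 400 cells/well, 37 °C for minimum 48 hr; ATP measured via CellTiter-Glo, 30 min dark incubation, luminescence.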
IL-1B inflam inh = blocks inflammasome-driven IL-1 beta release. AID 743279. THP-1 LPS/ATP IL-1B secretion, AlphaLISA, 16 h; stronger effect = lower value. 360,000 tested, 4.7% active. activity change, % at 57.5 µM; in the data active means activity change below about -50%; inconclusive means mostly about -30% to -49%
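THP-1 cells pretreated 1 hr with compounds (up to 57.5 uM final), then stimulated with LPS (250 ng/mL final) plus ATP (1.25 mM final); secreted IL-1B measured by AlphaLISA after 16 hr, decreased signal indicating inhibition.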
Each line names hits and unclear results; the compound was inactive in the other large screens; ! = repeats disagree. Shown are actives, neighbours in structure and some others; about 19% of the full set was active somewhere. Unless noted, the call rests on the fitted dose curve; in most records, active means well fitted curve in the direction sought with a large enough effect; inconclusive means small, poorly fitted or top-dose-only effect, or another doubt; inactive means no such curve, though single readings can be large; an effect the other way counts as inactive or inconclusive.

CC(C)(C)OC(=O)n1cc(CCO)c2ccccc21	none
O=C(NC1CCCCCC1)C1CCN(C(=O)N2CCOc3ccc(Cl)cc32)CC1	DT40 TDP1 CPT 25.9µM, TDP1 cell noCPT inconclusive (no result: HT1080NT lethal, HT1080 IDH1KD tx, IL-1B inflam inh)
CCCC(=O)OCCNc1cc(Sc2nc3ccccc3[nH]2)c2nonc2c1[N+](=O)[O-]	HT1080NT lethal 20.6µM, HT1080 IDH1KD tx inconclusive, DT40 TDP1 CPT 2.31µM, TDP1 cell noCPT 3.26µM, IL-1B inflam inh -103.9
CCN1C(=O)[C@H]2[C@@H](c3ccc(-c4ccccc4)cc3)N3CCCC[C@@]3(C(=O)OC)[C@H]2C1=O	DT40 TDP1 CPT inconclusive, TDP1 cell noCPT 18µM
Cc1ccc(-c2nc3n(n2)C(c2ccccc2C)C=C(c2ccc(Cl)cc2)N3)cc1 (centres undefined)	DT40 TDP1 CPT inconclusive, TDP1 cell noCPT 23µM (no result: HT1080NT lethal, HT1080 IDH1KD tx, IL-1B inflam inh)
Cc1cccc(OCC(=O)Nc2cc(S(=O)(=O)N3CCOCC3)ccc2N2CCCC2)c1C	DT40 TDP1 CPT inconclusive, TDP1 cell noCPT 16µM, IL-1B inflam inh -81
O=C(c1cccnc1)C1CCCN(Cc2ccc3c(c2)CN(C(=O)c2cnccn2)CCO3)C1 (centres undefined)	none (no result: HT1080NT lethal, HT1080 IDH1KD tx, IL-1B inflam inh)
CNC(=O)C1CCC(Cn2c(=O)c3sccc3n(CC(=O)Nc3ccc(C)cc3C)c2=O)CC1 (centres undefined)	none (no result: HT1080NT lethal, HT1080 IDH1KD tx, IL-1B inflam inh)
O=C(NC(=S)Nc1ccccc1)c1csnn1	none
CC(C)C[C@H]1CNC(=S)N1C[C@H]1CCCN1C[C@H](Cc1ccc(O)cc1)N1C[C@H](Cc2ccccc2)N(CC2CCCCC2)C1=S	DT40 TDP1 CPT inconclusive, TDP1 cell noCPT 18µM
COc1cc2c(cc1OC)[C@H](C)N(C(=O)NCc1ccccc1)CC2	HT1080NT lethal inconclusive, HT1080 IDH1KD tx 21µM, DT40 TDP1 CPT 23µM, TDP1 cell noCPT 7.3µM
CC(C)[C@@H]1Cc2[nH][nH]c(=O)c2[C@H](c2ccc(F)cc2)O1	TDP1 cell noCPT inconclusive
Cc1ccsc1-c1cc2nc(NCCCN(C)C)n(C)c(=O)c2s1	HT1080NT lethal 5.8µM, HT1080 IDH1KD tx inconclusive, DT40 TDP1 CPT 23µM, TDP1 cell noCPT 23µM
CCN(CC)c1ccc(NC(=O)C2COc3ccc(OC)cc3C2)c(C)c1 (centres undefined)	DT40 TDP1 CPT 0.58µM, TDP1 cell noCPT 1µM (no result: HT1080NT lethal, HT1080 IDH1KD tx, IL-1B inflam inh)
Brc1ccc(-c2ccc(/C=N/Nc3nc(N4CCOCC4)nc(N4CCOCC4)n3)o2)cc1	DT40 TDP1 CPT inconclusive, TDP1 cell noCPT 10.3µM, IL-1B inflam inh inconclusive
CCCn1c(C)cc(C(=O)COc2ccc(S(=O)(=O)N(CC)CC)cc2[N+](=O)[O-])c1C	DT40 TDP1 CPT 20.6µM, TDP1 cell noCPT 23.1µM
CN(C)c1ccc(/C=C/C(=O)c2cc(Cl)ccc2O)cc1	DT40 TDP1 CPT inconclusive, TDP1 cell noCPT inconclusive
CC(C)(C)c1ccc(-c2n[nH]c(=S)n2C2CCCC2)cc1	HT1080NT lethal inconclusive, HT1080 IDH1KD tx inconclusive, DT40 TDP1 CPT inconclusive, TDP1 cell noCPT 16.4µM
CCn1c(COc2ccc(C)cc2)nnc1SCC(=O)Nc1cc(OC)ccc1OC	DT40 TDP1 CPT inconclusive, TDP1 cell noCPT 21µM
Cc1ccc(NC(=O)C(OC(=O)c2ccc(NC(N)=O)cc2)c2ccccc2)cc1Cl (centres undefined)	HT1080NT lethal inconclusive, HT1080 IDH1KD tx inconclusive, DT40 TDP1 CPT inconclusive, TDP1 cell noCPT inconclusive, IL-1B inflam inh -53
O=C1C=C(c2ccc3ncccc3c2)C[C@@H](c2ccc3c(c2)OCO3)C1	HT1080NT lethal 10.3µM, HT1080 IDH1KD tx 8.2µM, DT40 TDP1 CPT 2.06µM, TDP1 cell noCPT 2.59µM
COCC(=O)c1[nH]c2ccccc2c1C	DT40 TDP1 CPT 26µM, TDP1 cell noCPT inconclusive
CC12CCC(=O)N1C(C(=O)Nc1cc(C(F)(F)F)ccc1N1CCCCC1)CS2 (centres undefined)	DT40 TDP1 CPT inconclusive, TDP1 cell noCPT inconclusive
O=C(NCc1ccccc1)C(c1ccco1)N1CCN(c2ccccc2F)CC1 (centres undefined)	DT40 TDP1 CPT inconclusive, TDP1 cell noCPT inconclusive, IL-1B inflam inh -59
COc1ccccc1NC(=O)Nc1ccc(C)cn1	none
CC(C(=O)Nc1ccccc1Sc1ccccc1)N(c1ccccc1)S(C)(=O)=O (centres undefined)	DT40 TDP1 CPT inconclusive, TDP1 cell noCPT inconclusive
CCOc1ccccc1NC(=O)CCCc1ccc(OC)c(C)c1	HT1080 IDH1KD tx inconclusive, DT40 TDP1 CPT inconclusive, TDP1 cell noCPT inconclusive
CCOC(=O)c1ccc(Oc2c(C)oc3cc(OS(C)(=O)=O)ccc3c2=O)cc1	DT40 TDP1 CPT 16µM, TDP1 cell noCPT 16µM
O=C(O)c1ccc(NC(=O)c2ccccc2NC(=O)c2ccccc2Br)cc1	none
Cc1nn(C(C)C(=O)O)c2ccccc12 (centres undefined)	none
CCN(C(=O)COC(=O)c1cccc(S(=O)(=O)N(C)C)c1)c1c(N)n(Cc2ccccc2)c(=O)[nH]c1=O	none
CCOc1ccccc1NC(=O)C(OC(=O)C1CC1)c1ccccc1 (centres undefined)	none
COc1ccc(Nc2cc(C(=O)NCCCN(C)Cc3ccccc3)c3ccccc3n2)cc1OC	DT40 TDP1 CPT 23µM, TDP1 cell noCPT 21µM (no result: HT1080NT lethal, HT1080 IDH1KD tx, IL-1B inflam inh)
CCOC(=O)c1[nH]c2c(c1-c1ccccc1)C(=O)CC(c1ccc(OCC)cc1)C2 (centres undefined)	none
CCOc1cc(/C=C2\C(=N)N3N=C(S(C)(=O)=O)SC3=NC2=O)ccc1OCCOc1cccc(OC)c1	HT1080NT lethal inconclusive, TDP1 cell noCPT 13µM
CCOC(=O)C1=CCN(S(=O)(=O)c2ccccc2Cl)C1c1ccc(C)cc1 (centres undefined)	DT40 TDP1 CPT 25.9µM, TDP1 cell noCPT 18.4µM
CCOc1ccc2nc(/N=C/c3c(C)[nH]n(-c4ccc(C)cc4)c3=O)sc2c1	HT1080NT lethal inconclusive, HT1080 IDH1KD tx inconclusive, DT40 TDP1 CPT 16.4µM, TDP1 cell noCPT inconclusive
COc1ccc2nc(NC(=O)C3CCCN(S(=O)(=O)c4c(C)noc4C)C3)sc2c1 (centres undefined)	DT40 TDP1 CPT inconclusive, TDP1 cell noCPT inconclusive
